HCMV inh: qHTS Assay for inhibitors of the human cytomegalovirus (HCMV); 410,000 compounds, 4.5% hits; activity change, negative = inhibition, % at 57.5 µM; AID 1259415, 2018; HFF cells, HCMV-luciferase reporter, 72 h; stronger effect = lower value; in the data active = activity change below about -60%; inconclusive = no clear call, values can overlap the other calls; inactive = above about -39%
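Human foreskin fibroblasts infected with luciferase-reporter HCMV at MOI 1 PFU/cell, compounds at two doses. Luciferase measured 72 h post infection; normalized to buffer-only basal and Salinomycin (10uM) controls.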
FMDV antiviral: High Throughput Screening for Foot and Mouth Disease Virus Antivirals. Potency, µM (series often up to 57.9 µM), inactives show at the top dose activity change, negative = inhibition, most hits filed as inhibitors. FMDV antiviral cell-based qHTS. 410,000 compounds, 1.2% hits; calls by dose curve; tested in HEK293T cells; also: read-out not given here; potency is read from the fitted curve at half-maximal effect; nearly all actives have a fitted effect of over 45% in size
MARV entry inh: qHTS for inhibitors of binding or entry into cells for Marburg Virus; 300,000 compounds, 1.8% hits; AID 540276, 2011; Potency, µM (series often up to 37.8 µM), inactives show top-dose activity change, negative = inhibition, actives largely listed as inhibitors; Marburg virus pseudotyped entry inhibition, cell reporter; calls by dose curve; tested in HEK293 cells; also: potency is read from the fitted curve at half-maximal effect
Vaccinia mCherry: qHTS for Stage-Specific Inhibitors of Vaccinia Orthopoxvirus: mCherry Reporter Primary qHTS; 310,000 compounds, 0.63% hits; AID 720579, 2013; Potency, µM (doses to about 36.5 µM), inactives show at the top dose activity change, negative = inhibition, usual class: inhibitors; Vaccinia virus mCherry reporter infection, fluorescence; calls by dose curve; tested in A549 cells; also: potency is read from the fitted curve at half-maximal effect; nearly all actives have a fitted effect of over 35% in size
Lassa entry inh: qHTS for Inhibitors of binding or entry into cells for Lassa Virus; Lassa virus pseudotype entry inhibition, cell reporter; Potency, µM (top dose mostly 37.9 µM), inactives show top-dose activity change, negative = inhibition, usual class: inhibitors; 300,000 compounds, 1.2% hits; calls by dose curve; tested in HEK293 cells; also: potency is read from the fitted curve at half-maximal effect; nearly all actives have a fitted effect of over 50% in size
Vaccinia Venus: qHTS for Stage-Specific Inhibitors of Vaccinia Orthopoxvirus: Venus Reporter Primary qHTS; 330,000 compounds, 0.46% hits; Potency, µM (series often up to 36.5 µM), without a hit: top-dose activity change, negative = inhibition, actives largely listed as inhibitors; Vaccinia virus Venus reporter expression, fluorescence; calls by dose curve; tested in A549 cells; also: potency is read from the fitted curve at half-maximal effect; nearly all actives have a fitted effect of over 30% in size
* = called active by the depositor; i = inactive; ? = inconclusive; · = no result given; ! = not active in a repeat; [ ] = dose if it differs, or a comment. An excerpt weighted towards active compounds, which were near 6.5% of everything screened. % is scaled to controls: 0 for no effect and ±100 for the full control effect.

SMILES	HCMV inh	FMDV antiviral	MARV entry inh	Vaccinia mCherry	Lassa entry inh	Vaccinia Venus
CC(C)NC(=O)c1cnc(N2CCN(Cc3cccc(F)c3)C2=O)s1	-19	·	·	·	·	·
O=C(Nc1ccc(N2CCOCC2)cc1)c1cccc(S(=O)(=O)N2CCCCC2)c1	-21	?	7%	-21%	11%	-15%
COC(=O)c1cccc(NC(=O)c2nsc3ccccc23)c1	59	-18%	?	0%	?	-6%
N#Cc1ccc(/C=C2\C=Cc3ccccc32)cc1	·	·	·	20%	·	-13%
Cn1c(-c2ccccc2)cc2c3no[n+]([O-])c3ccc21	-102*	5%	3.5µM*	-13%[1.46 µM]	4.5µM*	?
CN(C)C(=O)COc1ccccc1C(=O)OCC(=O)Nc1ccc(Oc2ccc(Br)cc2)cc1	·	·	·	-12%	·	-22%
CCC(c1nnnn1C(C)(C)C)N1CCN(Cc2ccccc2OC)CC1 (stereo not given)	-72*	-8%	·	·	·	·
COc1ccc(-n2c(O)c(/C=N/Nc3nc(C)cc(C)n3)c3ccccc3c2=O)cc1OC	-94*	-14%	?	?	?	?
C=CCn1c(Cc2ccccc2)nc2c(cnn2-c2ccccc2)c1=O	?	28µM*	?	?	?	-27%
O=C(Nc1nnc(C2=COCCO2)o1)c1ccc([N+](=O)[O-])cc1	-98*	10%	-11%	i	-20%	-28%
CCOC(=O)c1ccc(N2C(=O)C3CCOc4ccccc4C32)cc1 (stereo not given)	-79*	-16%	·	i	·	?
Nc1cc(-c2nn[nH]n2)ccc1F	-91*	-19%	-22%	·	?	-4%
COC(=O)c1ccc(NC(=O)CC2C(=O)N(c3ccc(Cl)cc3)C(=O)N2Cc2ccco2)cc1 (stereo not given)	4	8%	·	-9%	2%[46.1 µM]	-12%
COc1cc(=O)n(C)c2c(OC[C@@H](O)C(C)(C)O)cccc12	·	·	36%	·	·	·
CC(=O)c1ccc(NC(=O)c2cc(S(=O)(=O)N3CCOCC3)ccc2C)cc1	-15	?	·	-4%	-19%[46.1 µM]	1%
CCOC(=O)C1=CN(CC)S(=O)(=O)NC1c1ccccc1 (stereo not given)	-82*	0%	·	-29%	·	-6%
O=C(COC(=O)CCc1ccc(S(=O)(=O)N2CCCCC2)cc1)Nc1cccc2ccccc12	-106*	-19%	-3%	i	5%	-5%
c1coc(CNc2nc3ccccc3s2)c1	127	85%	?	-23%	?	-19%
CN(C)S(=O)(=O)c1cccc(-c2nn(-c3ccccc3)cc2/C=C2\SC(=S)NC2=O)c1	-82*	?	22µM*	?	?	?
CN(C(=O)CCCN1C(=O)c2cccc3cccc(c23)C1=O)c1ccccc1	-62*	?	-9%[46.1 µM]	-21%	-11%	-7%
O=C(CN1CCOCC1)N1CC(=O)N2[C@@H](CO)[C@H](c3ccc(Br)cc3)[C@@H]2C1	-2	·	·	·	·	·
CCOC(=O)N=Nc1c2ccccc2c2nc3no[nH]c3nc12	-100*	2µM*	?	0.5µM*	?	0.5µM*
Cc1cc(Br)ccc1NC(=O)COC(=O)c1ccccc1OCC(=O)N(C)C	·	·	·	3%	·	-3%
CCOC(=O)N/N=C/c1ccc(N(CC)CC)cc1O	24	32%	?	?	4.5µM*	?
N=C1/C(=C\c2coc3ccccc3c2=O)C(=O)N=C2SC(c3ccncc3)=NN12	28	16µM*	-3%[46.1 µM]	-9%	14%	14%
SMILES	HCMV inh	FMDV antiviral	MARV entry inh	Vaccinia mCherry	Lassa entry inh	Vaccinia Venus
COCCNc1nnc(SCC(=O)Nc2sc3c(c2C(=O)c2ccccc2)CCCC3)s1	-86*	?	?	-22%	?	?
CN(C)c1cccc(Nc2nccc3[nH]c(-c4ccsc4)cc23)c1	-8	·	·	·	·	·
C(C#CCCCCCCCCC[n+]1ccccc1)#CCCCCCCCCC[n+]1ccccc1	·	18µM*	2.5µM*	10µM*	?	10µM*
COc1ccc(F)cc1C(=O)C1CCCN(Cc2c[nH]c3ccccc23)C1 (stereo not given)	?	-25%	·	·	·	·
N#Cc1cccc(-c2ccc3c(c2)COCC(=O)N3CCN2CCOCC2)c1	-11	·	·	·	·	·
O=C(N/N=C/c1ccc([N+](=O)[O-])o1)c1cc(-c2ccc(-c3ccccc3)cc2)nc2ccccc12	-99*	?	?	?	?	-3%
Cc1cc(C)nc(NC(=NCCc2c[nH]c3ccccc23)NC(=O)c2ccco2)n1	-18	?	11µM*	?	?	?
COC(=O)C(N)(c1ccccc1)C(Nc1cccc(OC)c1)c1ccccc1 (stereo not given)	17	·	·	·	·	·
COc1ccc(/C=N/Nc2nc(C)cc(-c3ccccc3)n2)cc1OC	-86*	-8%	?	-13%	-24%[46.1 µM]	-15%
CCN(CC)CCN(C(=O)c1ccc2c(c1)CCCC2)c1nc2ccc(F)cc2s1	0	-19%	?	-3%	12%[46.1 µM]	-15%
O=C(Nc1ccccc1Cc1ccccc1)c1ccccc1NS(=O)(=O)c1ccc(Cl)s1	-104*	?	?	?	?	?
CCCSc1cc(NCCOC(C)=O)c([N+](=O)[O-])c2nonc12	-28	0%	?	i	3%	-4%
CN(C)S(=O)(=O)c1cccc(-c2nnc(-c3ccccc3)o2)c1	-105*	15%	?	·	7%	·
C#CCCC[C@@H](/C=C/C(=O)OCC)NC(=O)C(F)(F)F	0	·	·	·	·	·
O=C(Nc1ccccc1N1CCOCC1)c1ccc(N2CCOCC2)c([N+](=O)[O-])c1	0	-7%	-3%[46.1 µM]	i	-21%[46.1 µM]	-9%
COc1cc(/C=C(\C#N)c2nc3ccc(C)cc3[nH]2)ccc1OC(C)C	-68*	15%	?	5%	?	-13%
CCOc1cc(CNCCO)cc(Br)c1OCc1ccccc1Cl	-3	13µM*	16µM*	-9%[1.46 µM]	?	10µM*
O=C(Nc1cc(Sc2ccccn2)cc([N+](=O)[O-])c1)c1cccc(Cl)c1	?	25µM*	?	i	-9%	?
COc1cccc(CC2(CO)CCCN(Cc3cn(C)c4ccccc34)C2)c1 (stereo not given)	?	-21%	·	·	·	·
CCOCCCNC(=O)c1cn(CC)c2ccc(S(=O)(=O)N(C)C3CCCCC3)cc2c1=O	-33	-10%	·	·	·	·
CN(C(=S)Nc1ccc(SC(F)F)cc1)C(c1ccccc1)c1ccccc1	-72*	-13%	·	·	·	·
COc1ccc2sc3cccc(NCCN(C)C)c3c(=O)c2c1	2	17%	·	3%	·	-27%
O=C1Nc2ccccc2C1Cc1ccccc1 (stereo not given)	-7	-3%	2%	-3%	-7%	-1%
CN1CCN(c2ncc3nc(-c4ccccc4)c(=O)n(C4CC4)c3n2)CC1	·	-7%	·	·	·	·

Compound activity from PubChem.
